According to the supplement of paper PMC6555819:

Columns and labels:
Assay in all cases: PBM binding z-score (relative to random genomic background probes); higher = stronger binding; sequences stand for … in GC…GCGATTGACAGCGTAGAATGAAGG
[1] = test system: RARb homodimer (NR concentration 270 nM)
Procedure, shortened: (§1)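 Regression normalization was applied to scanned fluorescence from custom Agilent 4×180K protein-binding microarrays. Before scanning, arrays were incubated 1 h with ligand-free nuclear receptor dimers, and binding was detected with antibodies against each partner (one per run). Binding z-scores use the random background probes as reference.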

[2] = test system: RARg:RXRa (NR concentration 270 nM, RXRa partner concentration 90 nM)
Procedure, shortened: as §1

[3] = test system: RARg homodimer (NR concentration 270 nM)
Procedure, shortened: as §1

[4] = test system: RXRa DBDmut IVT, anti-RXR (DBD mutation: RXRa K156A/R161A, NR concentration 90 nM)
Procedure, shortened: as §1

[5] = test system: RXRa homodimer (NR concentration 180 nM)
Procedure, shortened: as §1

[6] = test system: THRa:RXRa (NR concentration 90 nM, RXRa partner concentration 90 nM)
Procedure, shortened: as §1

[7] = test system: THRa homodimer (NR concentration 90 nM)
Procedure, shortened: as §1

[8] = test system: VDR homodimer (NR concentration 270 nM)
Procedure, shortened: as §1

Row | Sequence | PBM binding z-score [1] | PBM binding z-score [2] | PBM binding z-score [3] | PBM binding z-score [4] | PBM binding z-score [5] | PBM binding z-score [6] | PBM binding z-score [7] | PBM binding z-score [8]
1 | ACTAGTTGGTCAGCTGAGGTGACACACAATTCGG | 1.74 | 1.34 | 1.29 | -0.108 | 0.902 | 4.41 | 2.03 | 0.149
2 | CGGCCAAGGTCATAGGAGGTCAGTGAAGACAGAT | 5.15 | 6.78 | 7.19 | 3.51 | 6.42 | 5.33 | 2.88 | 4.3
3 | CCTAGTTGGTCAGCAGGTCACACACCGGATATGA | 3.43 | 3.52 | 3.44 | 0.217 | 3.16 | 2.77 | 1.35 | 1.05
4 | CCGACTGGGGCCTAAGGTTACCATAAGCCAGCCC | 1.1 | 0.451 | -0.117 | -0.875 | 0.652 | 2 | 1.26 | 0.0794
5 | CCTTACGGGTCACTCCCGGTTATAGCATCGGAGT | 2.94 | 4.42 | 4.31 | 1.43 | 4.33 | 3.71 | 0.272 | 1.14
6 | ATCCCTAGGTAACAAGTTCAGTGAAAGAGAGGAC | 1.94 | 1.09 | 1.15 | 0.955 | 0.712 | 1.65 | 1.17 | 2.48
7 | CCTAGTTGGGCAAGGTCACACACGCTATAGGTAC | 3.9 | 4.2 | 3.87 | 1.51 | 4.41 | 3.79 | 3.23 | 2.77
8 | ATCTCTAGGTAAGACTCACTTCAGTGAAGAACGC | -0.0357 | -0.204 | 0.301 | 0.173 | -0.184 | 0.282 | 0.429 | -0.111
9 | CATACAGGGTCAGCTAGACCAGAGTAGGGACGGC | 2.81 | 4.53 | 4.93 | 1.59 | 4.3 | 2.83 | 0.733 | 0.573
10 | TCATATAGGTAATACATGTGAAAGTCGGCATCTA | -0.0768 | 0.625 | 0.544 | 1.57 | 1.14 | 0.246 | -0.0874 | 0.128
11 | ACACACAGGTGATGAAGGTAACTCAGGCTATCAT | 0.43 | 0.435 | 0.664 | 0.355 | 0.276 | 1.06 | 0.194 | 0.17
12 | CAGCCTATGTCAGGGCCAGTATAGGAGGAACGTT | 0.243 | 0.116 | 0.219 | -0.685 | -0.248 | -0.329 | -0.168 | -0.529
13 | CGTCCAAGGTCAGAGGAGGTCAGTGAAGACAGAT | 5.15 | 6.03 | 6.88 | 2.36 | 5.13 | 5.09 | 2.8 | 3.43
14 | AGAACGAGGGCAATGAATTGATAGCACGGGTGGC | 0.905 | 1.08 | 1.27 | 1.34 | 0.98 | 0.765 | -0.323 | 0.621
15 | CAAACTAGGTTAAGGTCAAAGTCGGTTTGTGCCA | 4.49 | 5.11 | 4.99 | 2.74 | 5.29 | 4.54 | 5.29 | 4.48
16 | CGAACTGGGTCATCCAGGACAGTGAATACATTGA | 2.71 | 3.55 | 3.7 | 1.35 | 2.99 | 3.48 | 1.25 | 1.8
17 | TCTTGGAGATCAGCAGGTTAAGAAAGCTGGCCAA | -0.0506 | -0.0345 | -0.56 | 0.285 | 0.182 | 0.0283 | -0.695 | -0.225
18 | TCTAGTTGGTCAAAGGTCACATACTCGAAATGCG | 5.18 | 6.93 | 6.01 | 1.65 | 7.86 | 3.89 | 1.76 | 2.75
19 | GCTAGCAGTCCATTTGGGTCACTCAATGACGGGC | 1.54 | 0.428 | 0.586 | 0.506 | 0.617 | 1.82 | 0.507 | 0.912
20 | CCGACTGGGGCAAGGTTACCAAAACGCACAGCCA | 1.38 | 1.04 | 1.18 | -0.429 | 1.23 | 1.29 | 0.178 | -0.217
21 | TCTCGGAGGACACGAAAGGTCATAGCTCGACATC | 4.89 | 5.58 | 5.34 | 1.71 | 5.3 | 4.24 | 2.12 | 2.67
22 | ACTATTAGTTGAGACGAGGACAACCGATAGGTTG | 0.638 | 0.27 | 0.902 | 0.0973 | 0.226 | 3.9 | 2.56 | 0.657
23 | TCATATAGGTAAATGTTAGGTGAAAGTCCGATCT | 0.881 | 0.623 | 0.326 | 2.12 | 1.09 | 2.51 | 1.58 | 0.982
24 | TCTAGCAGGCCAGAGGGCCACTCAAGAGGTACGG | -0.0244 | -0.057 | -0.117 | -0.104 | 0.144 | -0.545 | -1.1 | -0.232
25 | TCTGCTCGGTCAGTTGGTCAGCTAACGAGCTGCC | 1.35 | 0.987 | 1.71 | -0.175 | -0.299 | -0.381 | -0.999 | -0.918
26 | GCATATAGGTAAGACAAGGTGAAAGTCCGATTGT | 0.617 | 0.376 | 0.405 | 0.267 | 0.545 | 3.81 | 0.676 | -0.12
27 | GCTGCTAGCTCAACTGATGGTCAGCTAAAGCTCG | -0.699 | -0.731 | -0.78 | -0.306 | -0.88 | -0.877 | -1.48 | -1.04
28 | ACTTACGGGTGAACGAGGTTATAGCACGCGTATA | 1.2 | 1.47 | 0.987 | 0.294 | 2.06 | 2.39 | 0.511 | 1.01
